# Reference: PubChem BioAssay (EPA / NIEHS)
# Calls of active or inactive are those of the source. The calls were made as follows: active = hit-call score of the fitted dose curve at least 0.9, where 1 is the maximum; inactive = score below 0.9.
# Assay: APR_HepG2_P-H2AX_24hr: Apredica 24-hour HepG2 Assay for H2AX Phosphorylation (AID 2282920)
# Conditions: high-content imaging, actives raise or lower the signal
# Procedure: APR_HepG2_24hr is a cell-based, multiplexed-readout assay that uses HepG2, a human liver cell line, with measurements taken at 24 hours after chemical dosing in a 384-well plate.APR_HepG2_P-H2AX_24hr is one of 10 assay component(s) measured or calculated from the APR_HepG2_24hr assay. It is designed to make measurements of dna content, a form of viability reporter, as detected with fluorescence intensity signals by HCS Fluorescent Imaging technology.Data from the assay component APR_HepG2_P-H2AX_24hr was analyzed into 1 assay endpoint. This assay endpoint, APR_HepG2_P-H2AX_24hr, was analyzed with bidirectional fitting relative to DMSO as the negative control and baseline of activity. Using a type of viability reporter, measures of protein for gain or loss-of-signal activity can be used to understand the signaling at the pathway-level as they relate to the gene . Furthermore, this assay endpoint can be referred to as a primary readout, because this assay has produced multiple assay endpoints where this one serves a signaling function. To generalize the intended target to other relatable targets, this assay endpoint is annotated to the dna binding intended target family, where the subfamily is cellular response to DNA damage stimulus.
# Cells were treated with dimethyl sulfoxide (DMSO) as a solvent control at a final concentration of 0.5% v/v or with compounds in DMSO with a resulting final DMSO concentration of 0.5% v/v. Compound treatment was done at concentrations of 0.39, 0.78, 1.56, 3.12, 6.24, 12.5, 25, 50, 100, and 200 uM in duplicate on each plate. Cells were treated with compounds for 1, 24, or 72 hr. Carbonyl […] m-chloro-phenylhydrazone (CCCP) and taxol were used as positive controls for mitochondrial function and cytoskeletal stability, respectively; DMSO served as the negative control for this experiment. Cells were fixed by the direct addition of 50 uL formaldehyde in Hank's Balanced Salt Solution (HBSS) to a final concentration of 3.7%. After incubation in the fixation medium for 30 min at room temperature (293-298 K), cells were rinsed twice with HBSS and treated with cell permeabilization buffer (16 uL of 0.5% Triton X-100) for 10 min at room temperature (293-298 K) before labeling. For mitochondrial membrane potential and mitochondrial measurements, pre-fixed cells were incubated with 50 uL of MitoTracker Red CMXRos (Invitrogen) at a concentration of 250 nM for 30 min before fixation. In the remaining cases, post-fixed cells were labeled by incubation with a multiplexed mixture of primary antibodies in HBSS for 60 min at room temperature (293-298 K) to detect immunoreactivity of c-Jun (1:500), phospho-histone H3 (1:100), phospho-histone H2A.x (1:200), p53 (1:400), alpha-tubulin (1:200) and Hoechst 33342 (2 ug/mL). Cells were labeled for multiplexed imaging on two separate plates: a) Hoechst 33342, MitoTracker Red, phospho-histone H3, and alpha-tubulin, and b) Hoechst 33342, phospho-histone H2A.x, and c-Jun. A final rinse with HBSS (50 uL) was performed before analysis. The primary and secondary antibodies for the proteins were phospho-histone H3 (rabbit anti-phospho-histone H3 and FITC-donkey anti-rabbit IgG), phospho-histone H2A.x (mouse anti-phospho-histone H2A.x and FITC-donkey anti-mouse IgG), c-Jun (rabbit anti-phospho-c-Jun and Cy3-donkey anti-rabbit IgG), p53 (sheep anti-p53 and Cy5-donkey anti-sheep IgG), alpha-tubulin (mouse anti-alpha-tubulin and Cy5-donkey anti-mouse IgG). These antibodies are available as the CellCiphr HepG2 assay kit (Millipore).Digital images of each well were captured using a Cellomics ArrayScan VTI (Thermo Scientific Cellomics) (0.8 NA objective, 0.63x optical coupler, and XF-93 filter set) at 20x magnification. The images were acquired using the autofocus feature of the ArrayScan instrument, which entails the following steps. First, the camera focuses on channel 1 (Hoechst 33342), where nuclei are identified. Second, a Z offset of 1 um is used for capturing mitochondria (MitoTracker Red). […]
Structure (SMILES),outcome,AC50
OCc1ccccc1,inactive,
CCCCCCCC/C=C\CCCCCCCC(=O)OC[C@@H](O)[C@H]1OC[C@H](O)[C@H]1O,inactive,
CCCCC(CC)C(=O)OCCOCCOCCOC(=O)C(CC)CCCC (stereo not given),inactive,
C[C@@H](Oc1ccc(CNC(=O)c2cccnc2Oc2ccc3c(c2)OCO3)c(F)c1)C(=O)O,inactive,
COc1cc2c(c(OC)c1OC)-c1ccc(OC)c(=O)cc1[C@@H](NC(C)=O)CC2,,0.0797 µM (active)
C=CCc1cc(S(=O)(=O)c2ccc(O)c(CC=C)c2)ccc1O,,77.5 µM (active)
OC(CCl)CCl,inactive,
C=CN1CCCC1=O,inactive,
c1ccc2ncccc2c1,inactive,
NC(=O)N(O)[C@@H]1COc2cc(OCc3ccccc3)ccc21,inactive,
Cn1cc[nH]c1=S,inactive,
c1ccc(C(O[C@@H]2CCCN(CCc3ccc4c(c3)OCO4)C2)c2ccccc2)cc1,,103 µM (active)
CC(C)c1nnc2ccc(-c3ocnc3-c3cc(F)ccc3F)cn12,inactive,
CCc1cccc(CC)c1N,inactive,
OCCOCCOCCO,inactive,
NC(=O)N1c2ccccc2C=Cc2ccccc21,inactive,
O=C(O)c1cccc(C(=O)O)c1,inactive,
CCCCCOC(C)=O,inactive,
OCC(CO)(CO)CO,inactive,
OCCNCCO,inactive,

Structure (SMILES),outcome,AC50
c1ccc2cc3ccccc3cc2c1,,107 µM (active)
CC1(C)C(=O)N(Cl)C(=O)N1Cl,inactive,
Cc1nccn1-c1ccc(Sc2cccc(C3(C(N)=O)CCOCC3)c2)cc1,,73.4 µM (active)
CC(C)CCCCCCOC(=O)C1CCCCC1C(=O)OCCCCCCC(C)C (stereo not given),inactive,
O=c1[nH]cnc2c1ncn2[C@H]1CC[C@@H](CO)O1,inactive,
NC(=O)NN=Cc1ccc([N+](=O)[O-])o1,,72 µM (active)
c1ccc2c(c1)-c1cccc3c1c-2cc1ccccc13,inactive,
COc1cc(C(C)C)c2c(c1)S(=O)(=O)N(COc1cc(=O)n3cccc(OCCN4CCCCC4)c3n1)C2=O,,10.7 µM (active)
CCCCCCCCCCCCCCCCOS(=O)(=O)O,inactive,
Cn1c(=O)c2[nH]cnc2n(C)c1=O,inactive,
Cc1nc(-c2ccccn2)ncc1C(=O)Nn1cc(C)c2cc(F)ccc21,inactive,
CCOC(N)=O,inactive,
C[C@]12C=CC(=O)C=C1CC[C@H]1[C@@H]3C[C@@H](O)[C@](O)(C(=O)CO)[C@@]3(C)C[C@H](O)[C@@]12F,inactive,
COCc1nnc(-c2ccc[n+]([O-])c2)n1-c1c(Cl)c(Cl)cc2[nH]c(=O)c(=O)[nH]c12,inactive,
O=C(O)[C@H](O)[C@@H](O)C(=O)O,inactive,
Cc1ccc(S(=O)(=O)NC(=O)NN2CCCCCC2)cc1,inactive,
O=C(O)c1ccc2c(c1)nc(C(=O)NC1CCN(C3CC3)CC1)n2Cc1cc(-c2ccc(Cl)s2)on1,inactive,
NNC(=O)c1ccncc1,inactive,
OC[C@H]1O[C@@](CO)(O[C@H]2O[C@H](CO)[C@@H](O)[C@H](O)[C@H]2O)[C@@H](O)[C@@H]1O,inactive,
O=C1CN(N=Cc2ccc([N+](=O)[O-])o2)C(=O)N1,,56.7 µM (active)
